Structures are written as SMILES. For some of these results: Potency and affinity values are given separately.

Experiment [1] concerns the target Protein translocase subunit SecA (Escherichia coli (strain K12)) (UniProt P10408). Briefly: Assay to Identify E. coli SecA ATPase Inhibitors. The class given is functional. Details: scale not given: direction of the effect not stated beside the values. The conditions noted are these: 30 µM.
Experiment [2] has as its target T1, Ubiquitin-activating enzyme e1, putative (Leishmania donovani (strain BPK282A1)) (UniProt E9BSI1).
T1 sequence (whole entry): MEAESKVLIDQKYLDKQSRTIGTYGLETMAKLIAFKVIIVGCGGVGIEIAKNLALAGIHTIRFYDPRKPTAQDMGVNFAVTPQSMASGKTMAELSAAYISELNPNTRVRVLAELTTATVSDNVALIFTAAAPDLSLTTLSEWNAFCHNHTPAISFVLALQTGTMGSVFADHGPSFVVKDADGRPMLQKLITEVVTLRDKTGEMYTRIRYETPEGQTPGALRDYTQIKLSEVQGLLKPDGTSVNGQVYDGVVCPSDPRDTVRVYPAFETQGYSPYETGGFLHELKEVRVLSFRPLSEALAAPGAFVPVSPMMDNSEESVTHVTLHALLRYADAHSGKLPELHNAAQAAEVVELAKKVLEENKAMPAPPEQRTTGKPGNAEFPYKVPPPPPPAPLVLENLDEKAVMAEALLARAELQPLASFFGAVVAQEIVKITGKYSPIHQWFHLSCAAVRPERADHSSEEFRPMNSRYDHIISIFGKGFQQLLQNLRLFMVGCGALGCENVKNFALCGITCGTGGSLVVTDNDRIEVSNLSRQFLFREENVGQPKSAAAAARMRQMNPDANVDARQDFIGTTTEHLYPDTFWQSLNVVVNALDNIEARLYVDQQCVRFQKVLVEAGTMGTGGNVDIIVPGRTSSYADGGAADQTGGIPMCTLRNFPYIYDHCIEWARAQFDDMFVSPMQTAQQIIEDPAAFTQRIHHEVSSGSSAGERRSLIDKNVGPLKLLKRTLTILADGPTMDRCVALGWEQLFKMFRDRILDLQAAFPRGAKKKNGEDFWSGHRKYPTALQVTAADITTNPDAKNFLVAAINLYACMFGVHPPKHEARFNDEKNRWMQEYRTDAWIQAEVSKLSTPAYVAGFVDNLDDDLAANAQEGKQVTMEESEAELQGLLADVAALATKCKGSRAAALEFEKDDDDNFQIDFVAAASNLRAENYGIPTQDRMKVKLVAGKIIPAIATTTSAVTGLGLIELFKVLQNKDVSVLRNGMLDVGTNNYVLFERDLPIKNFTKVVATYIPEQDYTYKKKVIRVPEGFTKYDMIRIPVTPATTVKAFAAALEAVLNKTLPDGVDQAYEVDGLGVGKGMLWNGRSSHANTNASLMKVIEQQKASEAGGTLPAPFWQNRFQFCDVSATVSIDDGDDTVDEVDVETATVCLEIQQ
As to the kind of experiment: Leishmania donovani Ubiquitin Activating Enzyme (LdE1). Type of experiment: functional. The note with it: 30 µM. More on the design: scale not given: direction of the effect not stated beside the values.

The target in experiment [3] is AMP-activated protein kinase, AMPK (Homo sapiens) (UniProt P54646+O43741+P54619+Q9UGJ0+Q9Y478+Q13131+Q9UGI9). As to the kind of experiment: AMP-dependent Kinase enzyme assay. An in vitro enzyme assay that detects ADP turnover that is directly proportional to AMPK activity. This uses naive AMPK that is activated during the assay with MK-8722. The class given is functional. More on the design: scale not given: direction of the effect not stated beside the values. The conditions noted are these: 30 µM.

Experiment [4] addresses Sialic acid-binding Ig-like lectin 9 (Homo sapiens) (UniProt Q9Y336). As to the kind of experiment: Hs-Siglec9 ALPHAscreen SOP 20170721. Details: scale not given: direction of the effect not stated beside the values. The conditions noted are these: 10 µM.
For the next experiment, the system named is Trypanosoma cruzi. As to the kind of experiment: Trypanosoma cruzi phosphomannomutase and mannose-1-phosphate guanylyltransferase assay. Type of experiment: functional. Details: scale not given: direction of the effect not stated beside the values. The note with it: 10 µM.
The target in experiment [5] is T2, Arginase-2, mitochondrial (Homo sapiens) (UniProt P78540).
T2 sequence (whole entry): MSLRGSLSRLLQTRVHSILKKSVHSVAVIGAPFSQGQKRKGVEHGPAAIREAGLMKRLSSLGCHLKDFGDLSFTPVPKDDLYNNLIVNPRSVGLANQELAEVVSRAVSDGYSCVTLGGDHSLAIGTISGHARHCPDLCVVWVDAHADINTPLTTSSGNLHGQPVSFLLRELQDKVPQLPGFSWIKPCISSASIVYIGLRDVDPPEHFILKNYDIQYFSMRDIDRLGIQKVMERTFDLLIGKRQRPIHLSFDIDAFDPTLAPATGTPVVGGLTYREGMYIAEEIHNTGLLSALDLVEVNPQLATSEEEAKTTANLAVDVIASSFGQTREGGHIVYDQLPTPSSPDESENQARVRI
Briefly: in vitro enzyme assay to detect the production of urea directly proportional to the activity of Arginase II. Type of experiment: functional. Details: scale not given: in the data most compounds retested in dose-response had high values.

For experiment [6], the target named is T3, Proteasome subunit beta (Trypanosoma cruzi) (UniProt O96673).
T3 sequence (whole entry): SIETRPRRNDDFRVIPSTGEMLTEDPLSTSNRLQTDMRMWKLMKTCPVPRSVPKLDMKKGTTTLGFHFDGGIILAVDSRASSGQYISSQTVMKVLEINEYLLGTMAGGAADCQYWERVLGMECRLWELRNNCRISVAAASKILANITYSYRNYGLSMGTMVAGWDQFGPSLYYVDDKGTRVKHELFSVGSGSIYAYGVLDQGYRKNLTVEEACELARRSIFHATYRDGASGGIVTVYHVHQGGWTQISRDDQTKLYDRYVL
As to the kind of experiment: Trypanosoma cruzi proteasome chymotrypsin-like activity (TcProtChymo) assay. The class given is functional. More on the design: scale not given: in the data most compounds retested in dose-response had high values. The conditions noted are these: 9.37 µM.

The species entered for a further experiment is Homo sapiens. Briefly: To identify inhibition of the IFN signalling (Jak-Stat) pathway via expression of an eGFP reporter gene under the control of an IFN-stimulated response element (ISRE) containing MxA promoter. Type of experiment: functional. Details: scale not given: direction of the effect not stated beside the values. The note with it: 30 µM.

Experiment [7] has as its target T4, Tyrosyl-tRNA synthetase, putative (Trypanosoma cruzi (strain CL Brener)) (UniProt Q4DSP6).
T4 sequence (whole entry): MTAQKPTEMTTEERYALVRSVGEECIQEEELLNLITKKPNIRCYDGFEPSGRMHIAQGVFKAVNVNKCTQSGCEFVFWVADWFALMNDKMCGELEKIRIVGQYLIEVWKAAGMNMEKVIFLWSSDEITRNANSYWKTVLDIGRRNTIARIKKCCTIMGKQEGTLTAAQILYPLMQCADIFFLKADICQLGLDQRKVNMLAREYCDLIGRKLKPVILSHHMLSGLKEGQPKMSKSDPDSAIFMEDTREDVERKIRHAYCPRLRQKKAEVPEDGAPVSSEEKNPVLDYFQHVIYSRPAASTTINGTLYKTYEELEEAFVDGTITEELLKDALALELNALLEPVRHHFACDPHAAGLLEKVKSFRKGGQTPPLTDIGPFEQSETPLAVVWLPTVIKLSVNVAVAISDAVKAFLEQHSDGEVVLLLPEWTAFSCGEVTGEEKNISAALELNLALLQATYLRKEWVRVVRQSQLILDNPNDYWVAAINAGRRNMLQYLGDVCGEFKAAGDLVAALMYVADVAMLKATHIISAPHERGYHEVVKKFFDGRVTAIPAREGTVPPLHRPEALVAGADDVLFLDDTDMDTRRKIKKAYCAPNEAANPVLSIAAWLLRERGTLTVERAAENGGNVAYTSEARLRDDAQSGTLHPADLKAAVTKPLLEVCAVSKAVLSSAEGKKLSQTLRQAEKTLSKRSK
As to the kind of experiment: Trypanosoma cruzi tyrosyl tRNA synthetase (TcYRS) _High Tyrosine SOP. Type of experiment: functional. More on the design: scale not given: in the data most compounds retested in dose-response had high values. The note with it: 30 µM.

The target in experiment [8] is T4, Tyrosyl-tRNA synthetase, putative (Trypanosoma cruzi (strain CL Brener)). Briefly: Trypanosoma cruzi tyrosyl tRNA synthetase (TcYRS) SOP. Type of experiment: functional. The note with it: 30 µM. Details: scale not given: direction of the effect not stated beside the values.
Experiment [9] addresses Chromo domain-containing protein 1 (Saccharomyces cerevisiae (strain ATCC 204508 / S288c) (Baker's yeast)) (UniProt P32657). As to the kind of experiment: ScCHD-1 Enzyme Inhibition Assay. The note with it: 30 µM. More on the design: scale not given: in the data most compounds retested in dose-response had high values. The class given is functional.
For experiment [10], the target named is T5, Methionyl-tRNA synthetase, putative (Leishmania donovani (strain BPK282A1)) (UniProt E9BF75).
T5 sequence (whole entry): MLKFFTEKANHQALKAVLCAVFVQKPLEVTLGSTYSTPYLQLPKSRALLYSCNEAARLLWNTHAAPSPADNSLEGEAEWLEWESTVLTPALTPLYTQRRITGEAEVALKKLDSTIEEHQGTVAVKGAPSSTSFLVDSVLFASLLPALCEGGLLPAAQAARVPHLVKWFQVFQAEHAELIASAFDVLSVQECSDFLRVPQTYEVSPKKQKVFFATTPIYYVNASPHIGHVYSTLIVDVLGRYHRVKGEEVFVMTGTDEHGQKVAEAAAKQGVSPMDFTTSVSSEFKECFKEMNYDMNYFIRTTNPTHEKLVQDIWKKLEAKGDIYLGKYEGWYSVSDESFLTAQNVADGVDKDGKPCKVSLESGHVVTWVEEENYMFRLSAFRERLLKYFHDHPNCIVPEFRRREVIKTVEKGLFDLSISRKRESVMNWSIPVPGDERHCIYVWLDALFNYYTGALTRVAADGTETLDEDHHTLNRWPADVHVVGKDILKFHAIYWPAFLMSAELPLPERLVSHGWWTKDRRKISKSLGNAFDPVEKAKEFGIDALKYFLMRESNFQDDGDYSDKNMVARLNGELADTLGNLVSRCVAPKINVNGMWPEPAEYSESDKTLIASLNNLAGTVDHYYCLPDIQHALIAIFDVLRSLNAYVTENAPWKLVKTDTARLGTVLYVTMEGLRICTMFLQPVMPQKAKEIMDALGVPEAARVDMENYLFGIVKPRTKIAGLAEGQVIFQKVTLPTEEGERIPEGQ
Briefly: Leishmania donovani Methionine tRNA synthetase (LdMetRS):v7. Dose response assay. The class given is functional. More on the design: conc 80 nM, time 150 minutes.

Sequence of Sialic acid-binding Ig-like lectin 9 (Homo sapiens) (Q9Y336 whole entry): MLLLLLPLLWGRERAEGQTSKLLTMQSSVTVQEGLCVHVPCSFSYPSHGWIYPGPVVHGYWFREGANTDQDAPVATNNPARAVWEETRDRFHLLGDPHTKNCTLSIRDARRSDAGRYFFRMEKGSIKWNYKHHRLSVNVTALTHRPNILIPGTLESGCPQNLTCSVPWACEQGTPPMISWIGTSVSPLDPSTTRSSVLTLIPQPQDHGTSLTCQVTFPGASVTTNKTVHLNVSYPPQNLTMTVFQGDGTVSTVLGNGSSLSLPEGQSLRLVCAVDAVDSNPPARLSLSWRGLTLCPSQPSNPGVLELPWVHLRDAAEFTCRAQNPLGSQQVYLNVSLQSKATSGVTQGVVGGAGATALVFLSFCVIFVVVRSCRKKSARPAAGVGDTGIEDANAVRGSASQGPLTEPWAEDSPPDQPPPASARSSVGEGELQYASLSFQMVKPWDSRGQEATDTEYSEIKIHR
Sequence of Protein translocase subunit SecA (Escherichia coli (strain K12)) (P10408 whole entry): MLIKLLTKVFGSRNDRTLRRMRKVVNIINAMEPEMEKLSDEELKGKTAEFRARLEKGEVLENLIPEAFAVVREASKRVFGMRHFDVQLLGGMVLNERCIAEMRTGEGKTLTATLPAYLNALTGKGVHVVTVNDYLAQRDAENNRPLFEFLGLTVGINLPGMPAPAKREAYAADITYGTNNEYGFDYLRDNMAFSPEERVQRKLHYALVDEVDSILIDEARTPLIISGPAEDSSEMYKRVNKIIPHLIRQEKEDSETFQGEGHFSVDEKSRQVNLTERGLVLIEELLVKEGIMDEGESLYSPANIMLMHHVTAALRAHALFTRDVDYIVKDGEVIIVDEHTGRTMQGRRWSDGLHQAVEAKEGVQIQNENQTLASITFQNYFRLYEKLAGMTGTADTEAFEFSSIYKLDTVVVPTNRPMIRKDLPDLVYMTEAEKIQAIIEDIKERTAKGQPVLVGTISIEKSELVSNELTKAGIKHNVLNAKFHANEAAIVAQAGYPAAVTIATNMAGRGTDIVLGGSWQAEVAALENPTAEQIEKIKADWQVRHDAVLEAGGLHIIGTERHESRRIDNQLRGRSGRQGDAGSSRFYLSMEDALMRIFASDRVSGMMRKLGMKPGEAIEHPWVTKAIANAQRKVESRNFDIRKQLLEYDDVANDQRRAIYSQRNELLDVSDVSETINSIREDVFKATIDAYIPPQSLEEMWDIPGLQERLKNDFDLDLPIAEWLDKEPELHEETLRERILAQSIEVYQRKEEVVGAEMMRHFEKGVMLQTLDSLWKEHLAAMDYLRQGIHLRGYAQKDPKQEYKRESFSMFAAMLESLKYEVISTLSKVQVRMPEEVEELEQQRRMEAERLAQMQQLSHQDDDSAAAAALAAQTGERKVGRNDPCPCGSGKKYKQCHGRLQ
Sequence of Chromo domain-containing protein 1 (Saccharomyces cerevisiae (strain ATCC 204508 / S288c) (Baker's yeast)) (P32657 whole entry, the tested form may be a part): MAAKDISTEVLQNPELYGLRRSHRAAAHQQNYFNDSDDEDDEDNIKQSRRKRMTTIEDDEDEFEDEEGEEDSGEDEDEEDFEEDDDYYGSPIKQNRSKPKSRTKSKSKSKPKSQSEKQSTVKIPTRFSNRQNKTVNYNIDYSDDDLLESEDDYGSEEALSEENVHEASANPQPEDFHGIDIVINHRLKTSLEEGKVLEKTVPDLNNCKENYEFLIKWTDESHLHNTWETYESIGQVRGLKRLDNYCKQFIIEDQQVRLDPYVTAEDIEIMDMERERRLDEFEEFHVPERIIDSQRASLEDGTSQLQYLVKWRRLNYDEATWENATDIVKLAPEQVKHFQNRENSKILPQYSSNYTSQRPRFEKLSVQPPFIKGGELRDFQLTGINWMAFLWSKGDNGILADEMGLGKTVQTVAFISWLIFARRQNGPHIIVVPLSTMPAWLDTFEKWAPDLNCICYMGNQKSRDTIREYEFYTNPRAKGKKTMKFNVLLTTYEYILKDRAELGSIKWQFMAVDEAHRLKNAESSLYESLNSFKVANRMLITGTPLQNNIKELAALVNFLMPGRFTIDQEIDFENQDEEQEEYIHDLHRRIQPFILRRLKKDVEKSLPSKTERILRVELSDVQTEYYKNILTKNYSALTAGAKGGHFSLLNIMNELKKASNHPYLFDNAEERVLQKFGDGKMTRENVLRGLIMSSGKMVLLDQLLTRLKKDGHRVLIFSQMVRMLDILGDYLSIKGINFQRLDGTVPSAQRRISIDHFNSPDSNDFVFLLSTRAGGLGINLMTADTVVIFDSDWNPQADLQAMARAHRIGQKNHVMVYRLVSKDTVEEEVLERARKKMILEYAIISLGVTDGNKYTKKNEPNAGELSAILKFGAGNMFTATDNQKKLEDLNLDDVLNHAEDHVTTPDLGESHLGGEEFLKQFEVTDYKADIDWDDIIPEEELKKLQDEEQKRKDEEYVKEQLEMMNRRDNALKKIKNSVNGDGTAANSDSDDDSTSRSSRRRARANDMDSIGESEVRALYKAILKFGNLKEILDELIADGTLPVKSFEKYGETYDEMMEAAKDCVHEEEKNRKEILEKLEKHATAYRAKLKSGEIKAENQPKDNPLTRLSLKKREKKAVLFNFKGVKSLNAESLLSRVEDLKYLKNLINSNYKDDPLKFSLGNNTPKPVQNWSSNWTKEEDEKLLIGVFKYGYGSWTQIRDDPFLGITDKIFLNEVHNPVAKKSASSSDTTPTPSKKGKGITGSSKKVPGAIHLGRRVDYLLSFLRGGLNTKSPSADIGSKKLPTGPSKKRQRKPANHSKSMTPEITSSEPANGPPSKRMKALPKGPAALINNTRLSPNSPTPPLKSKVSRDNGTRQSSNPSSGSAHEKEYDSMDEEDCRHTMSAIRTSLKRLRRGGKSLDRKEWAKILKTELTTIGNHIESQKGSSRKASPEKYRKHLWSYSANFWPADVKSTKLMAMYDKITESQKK

In the case of `FC(F)(F)C1CCc2nnc(CNCc3ccsc3)n2C1` (stereo unspecified), the Percent Effect in experiment [1] is -4.02%; in [2], 16.2%; in experiment [3], 1.38%; in experiment [4], 30.8%; with Trypanosoma cruzi, 5.18%; in [5] (30 µM) it was 5.95%. The Percent Effect in experiment [5] (33.3 µM) is 10.2%; in [6] it was 10.4%; in the experiment listed under Homo sapiens, -8.39%; in experiment [7], 5.38%; in [8] it was 16.1%; in experiment [9], -13.2%.
Regarding `Cc1nc(C2CCCN2C(=O)CNS(C)(=O)=O)no1` (stereo unspecified), the Percent Effect is -2.65% in [1]; 5.33% in experiment [2]; -7.92% in experiment [3]; -1.69% in [4]; -0.876% in the experiment on Trypanosoma cruzi; -12.4% in experiment [5] (30 µM). Moreover, the Percent Effect was 0% in experiment [5] (33.3 µM); 10.5% in experiment [6]; 5.88% in the experiment listed under Homo sapiens; 7.1% in experiment [7]; 18.5% in [8]; -12.8% in experiment [9].
`c1ccc(C2CCN(c3cncc(-n4cccn4)n3)CC2)cc1`: the PXC50 in experiment [10] (MAX_EFFECT 19.47743468) and in experiment [10] (MAX_EFFECT 35.38732394) was < 4 in each case. For the same compound, the Percent Effect in experiment [1] was -1.56%; in experiment [2], 8.11%; in experiment [3] it was 3.62%; in experiment [4], 3.88%; in the experiment with Trypanosoma cruzi, 1.17%; in experiment [5] (33.3 µM), 5.42%. For the same compound, the Percent Effect in experiment [6] is 14.1%; in the experiment listed under Homo sapiens, 10%; in experiment [7], 9.9%; in [8], 18.3%; in [9], -4.19%.
In the case of `CN(Cc1ccccn1)C1CC2(CCN(Cc3cccnc3)CC2)C1`, the Percent Effect in experiment [1] was -7.24%; in experiment [2] it was 13.3%; in experiment [3] it was 5.22%; in experiment [4] it was -6.34%; with Trypanosoma cruzi it was -10%; in [5] (30 µM), -2.7%. Also, the Percent Effect in experiment [5] (33.3 µM) is 0.233%; in [6], 9.6%; in the experiment listed under Homo sapiens, 10.9%; in experiment [7], 4.25%; in experiment [8] it was 11.5%; in [9] it was -7.41%.
With `Cc1cc(NC(=O)N2CCN(c3nc(C)c(C)s3)CC2)no1`, the Percent Effect is -4.08% in experiment [1]; -2.7% in experiment [2]; 8.59% in [3]; -1.24% in experiment [4]; -4.3% with Trypanosoma cruzi; 3.78% in experiment [5] (30 µM). Moreover, the Percent Effect is 0.833% in [5] (33.3 µM); 12.8% in experiment [6]; -8.43% in the experiment listed under Homo sapiens; 5.94% in experiment [7]; 8.54% in experiment [8]; -0.744% in [9].

For the origin of these results see ChEMBL document CHEMBL3988442, “University of Dundee, Small-Polar-MMV Screening Library” (2021).
